Holding throughout (assay): DAPPL (digital affinity profiling via proximity ligation, sequencing); 10 mM Tris-HCl pH 7.5, 50 mM NaCl, 1 mM DTT, 4% glycerol, room temperature, 30 min; GST-TFs on glutathione beads, 16-mer random dsDNA library, 0.1% formaldehyde crosslink after washing; high values mean tight binding
Common to all, as to conditions: protein: recombinant; tags: N-terminal GST; dsDNA, one strand shown

The target in one test is T1, FLI1 (Homo sapiens, UniProt Q01543 1-452).
T1 sequence: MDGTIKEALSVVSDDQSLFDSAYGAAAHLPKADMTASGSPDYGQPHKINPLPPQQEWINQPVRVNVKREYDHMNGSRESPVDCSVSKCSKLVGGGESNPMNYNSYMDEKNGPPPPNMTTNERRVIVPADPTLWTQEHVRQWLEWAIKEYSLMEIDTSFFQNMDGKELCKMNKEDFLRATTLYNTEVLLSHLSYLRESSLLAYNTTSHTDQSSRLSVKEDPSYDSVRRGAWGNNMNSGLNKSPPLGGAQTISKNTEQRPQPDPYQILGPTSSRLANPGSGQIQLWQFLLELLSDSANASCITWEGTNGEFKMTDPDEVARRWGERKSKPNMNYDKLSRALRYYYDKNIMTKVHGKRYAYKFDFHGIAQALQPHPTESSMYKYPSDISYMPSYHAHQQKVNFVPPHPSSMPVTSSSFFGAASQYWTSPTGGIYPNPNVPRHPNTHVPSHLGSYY
The gist of the method: (§1)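 Binding signal is given per hexamer as its read frequency for a factor divided by its frequency in the tag-only sample. GST-fused human transcription factors were expressed in yeast, captured on glutathione beads, barcoded with DNA and pooled with that sample, then incubated with 200 nmole of a 16-mer random double-stranded DNA library in Tris/NaCl/DTT/glycerol buffer for 30 min at room temperature. The pools were then washed, crosslinked, proximity-ligated, amplified by PCR and sequenced on an Illumina NextSeq500.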

The target in a further test is T2, ELK1 (Homo sapiens, UniProt P19419 1-428).
T2 sequence: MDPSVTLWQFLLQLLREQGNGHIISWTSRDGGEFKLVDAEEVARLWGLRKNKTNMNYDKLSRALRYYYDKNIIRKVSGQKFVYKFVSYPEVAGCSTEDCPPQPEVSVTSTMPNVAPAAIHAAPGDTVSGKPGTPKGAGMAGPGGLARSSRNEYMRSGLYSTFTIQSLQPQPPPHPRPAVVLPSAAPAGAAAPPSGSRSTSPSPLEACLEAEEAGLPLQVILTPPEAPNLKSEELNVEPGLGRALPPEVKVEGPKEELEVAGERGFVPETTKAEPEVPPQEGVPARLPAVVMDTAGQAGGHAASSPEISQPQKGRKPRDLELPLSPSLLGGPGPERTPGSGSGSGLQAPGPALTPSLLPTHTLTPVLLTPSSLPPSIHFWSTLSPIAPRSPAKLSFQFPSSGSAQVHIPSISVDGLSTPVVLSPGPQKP
Put shortly:
as §1

In another test the target is T3, GABPA (Homo sapiens, UniProt Q06546 1-454).
T3 sequence: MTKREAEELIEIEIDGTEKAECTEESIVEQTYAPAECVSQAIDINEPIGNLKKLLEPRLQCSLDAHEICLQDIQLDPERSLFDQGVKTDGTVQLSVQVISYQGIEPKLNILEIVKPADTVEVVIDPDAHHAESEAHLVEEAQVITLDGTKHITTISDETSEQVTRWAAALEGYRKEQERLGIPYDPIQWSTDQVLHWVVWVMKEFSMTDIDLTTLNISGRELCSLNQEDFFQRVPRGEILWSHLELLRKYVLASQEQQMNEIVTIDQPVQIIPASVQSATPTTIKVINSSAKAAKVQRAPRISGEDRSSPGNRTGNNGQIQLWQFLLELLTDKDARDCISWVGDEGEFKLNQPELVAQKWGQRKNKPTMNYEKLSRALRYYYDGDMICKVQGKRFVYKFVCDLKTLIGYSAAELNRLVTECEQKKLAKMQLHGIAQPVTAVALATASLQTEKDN
Put shortly:
as §1

The target in another test is T4, ERG (Homo sapiens, UniProt P11308 1-479).
T4 sequence: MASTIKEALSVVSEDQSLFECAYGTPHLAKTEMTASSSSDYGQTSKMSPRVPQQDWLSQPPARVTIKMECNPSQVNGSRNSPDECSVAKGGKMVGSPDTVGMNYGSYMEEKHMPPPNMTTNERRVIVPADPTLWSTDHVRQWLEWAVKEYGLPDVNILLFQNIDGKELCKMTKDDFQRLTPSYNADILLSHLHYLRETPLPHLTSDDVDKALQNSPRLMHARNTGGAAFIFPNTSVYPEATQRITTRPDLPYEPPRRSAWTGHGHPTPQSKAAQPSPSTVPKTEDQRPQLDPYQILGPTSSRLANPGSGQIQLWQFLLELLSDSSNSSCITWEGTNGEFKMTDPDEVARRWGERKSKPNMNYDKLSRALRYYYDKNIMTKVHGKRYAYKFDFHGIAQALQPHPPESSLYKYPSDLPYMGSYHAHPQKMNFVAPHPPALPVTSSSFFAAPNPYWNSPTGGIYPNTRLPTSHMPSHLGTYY
The gist of the method:
as §1

Another test addresses ELF1 (Homo sapiens, UniProt P32519 1-619). The gist of the method: as §1
The target in the next test is T5, EHF (Homo sapiens, UniProt Q9NZC4 1-300).
T5 sequence: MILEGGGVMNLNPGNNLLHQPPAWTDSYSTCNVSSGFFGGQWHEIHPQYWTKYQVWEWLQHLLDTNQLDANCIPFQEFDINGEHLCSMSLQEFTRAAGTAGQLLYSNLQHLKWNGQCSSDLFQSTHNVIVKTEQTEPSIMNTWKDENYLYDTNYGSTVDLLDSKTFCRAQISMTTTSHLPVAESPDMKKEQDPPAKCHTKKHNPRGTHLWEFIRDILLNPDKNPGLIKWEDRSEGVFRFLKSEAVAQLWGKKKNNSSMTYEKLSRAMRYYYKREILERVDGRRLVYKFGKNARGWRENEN
Put shortly:
as §1

In the next test the target is SPI1 (Homo sapiens, UniProt P17947 1-270). Put shortly: as §1
In another test the target is SPIB (Homo sapiens, UniProt Q01892 1-262). The gist of the method:
as §1

Another test concerns the target T6, ELK3 (Homo sapiens, UniProt P41970 1-407).
T6 sequence: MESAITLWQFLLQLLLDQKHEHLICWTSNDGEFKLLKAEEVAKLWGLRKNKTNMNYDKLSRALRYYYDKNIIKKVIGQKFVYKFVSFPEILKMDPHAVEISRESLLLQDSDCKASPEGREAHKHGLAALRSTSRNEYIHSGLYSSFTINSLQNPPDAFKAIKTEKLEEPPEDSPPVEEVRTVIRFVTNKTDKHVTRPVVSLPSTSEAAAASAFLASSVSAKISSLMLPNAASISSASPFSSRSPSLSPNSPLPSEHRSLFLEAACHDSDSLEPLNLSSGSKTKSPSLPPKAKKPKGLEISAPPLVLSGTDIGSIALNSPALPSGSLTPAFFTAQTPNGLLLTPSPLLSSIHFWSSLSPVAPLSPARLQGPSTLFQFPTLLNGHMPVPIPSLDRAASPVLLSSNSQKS
The gist of the method: as §1

Sequence of ELF1 (P32519 whole entry): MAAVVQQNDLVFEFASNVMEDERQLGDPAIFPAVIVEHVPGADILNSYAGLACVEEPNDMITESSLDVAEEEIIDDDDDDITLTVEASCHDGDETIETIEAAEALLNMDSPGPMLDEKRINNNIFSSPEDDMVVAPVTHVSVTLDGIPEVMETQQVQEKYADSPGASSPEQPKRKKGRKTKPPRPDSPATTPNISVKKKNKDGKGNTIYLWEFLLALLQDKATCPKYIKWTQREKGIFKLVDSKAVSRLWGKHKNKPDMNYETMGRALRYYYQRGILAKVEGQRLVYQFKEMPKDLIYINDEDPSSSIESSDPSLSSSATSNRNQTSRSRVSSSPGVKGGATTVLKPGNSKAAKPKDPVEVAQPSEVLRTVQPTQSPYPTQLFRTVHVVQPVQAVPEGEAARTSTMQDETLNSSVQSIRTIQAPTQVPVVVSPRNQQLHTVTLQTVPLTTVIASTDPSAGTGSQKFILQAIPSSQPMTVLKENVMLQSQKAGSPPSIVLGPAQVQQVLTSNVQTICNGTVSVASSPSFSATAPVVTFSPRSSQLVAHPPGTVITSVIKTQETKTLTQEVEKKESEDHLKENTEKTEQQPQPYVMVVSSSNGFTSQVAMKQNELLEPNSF
Sequence of SPIB (Q01892 whole entry): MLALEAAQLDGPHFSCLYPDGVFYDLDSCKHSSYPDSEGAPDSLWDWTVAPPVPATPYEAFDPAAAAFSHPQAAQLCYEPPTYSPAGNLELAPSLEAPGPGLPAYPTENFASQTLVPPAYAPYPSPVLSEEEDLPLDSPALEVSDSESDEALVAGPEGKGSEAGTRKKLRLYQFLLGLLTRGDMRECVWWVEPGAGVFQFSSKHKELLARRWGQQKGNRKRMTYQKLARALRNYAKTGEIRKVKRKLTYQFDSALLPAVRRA

For GGCTCC, the binding signal in the test with FLI1 is 1.33 fold enrichment (6-mer frequency, TF over GST control); in the test with ELK1, 1.29 fold enrichment (6-mer frequency, TF over GST control); in the test with GABPA, 1.44 fold enrichment (6-mer frequency, TF over GST control); in the test with ERG, 1.35 fold enrichment (6-mer frequency, TF over GST control); in the test with ELF1, 1.3 fold enrichment (6-mer frequency, TF over GST control); in the test with EHF it was 1.31 fold enrichment (6-mer frequency, TF over GST control). Moreover, the binding signal with SPI1 is 1.22 fold enrichment (6-mer frequency, TF over GST control); with SPIB it was 1.39 fold enrichment (6-mer frequency, TF over GST control); with ELK3 it was 1.27 fold enrichment (6-mer frequency, TF over GST control).
As to ATCTCT, the binding signal in the test with FLI1 is 1.29 fold enrichment (6-mer frequency, TF over GST control); in the test with ELK1, 1.24 fold enrichment (6-mer frequency, TF over GST control); with GABPA, 1.33 fold enrichment (6-mer frequency, TF over GST control); with ERG, 1.17 fold enrichment (6-mer frequency, TF over GST control); with ELF1, 1.29 fold enrichment (6-mer frequency, TF over GST control); with EHF it was 1.49 fold enrichment (6-mer frequency, TF over GST control). For the same sequence, the binding signal was 1.27 fold enrichment (6-mer frequency, TF over GST control) with SPI1; 1.36 fold enrichment (6-mer frequency, TF over GST control) with SPIB; 1.3 fold enrichment (6-mer frequency, TF over GST control) in the test with ELK3.
TTTCAT: the binding signal is 1.11 fold enrichment (6-mer frequency, TF over GST control) with FLI1; 1.09 fold enrichment (6-mer frequency, TF over GST control) with ELK1; 1.22 fold enrichment (6-mer frequency, TF over GST control) in the test with GABPA; 1.15 fold enrichment (6-mer frequency, TF over GST control) with ERG; 1.18 fold enrichment (6-mer frequency, TF over GST control) in the test with ELF1; 1.17 fold enrichment (6-mer frequency, TF over GST control) with EHF. For the same sequence, the binding signal with SPI1 is 1.14 fold enrichment (6-mer frequency, TF over GST control); in the test with SPIB, 1.22 fold enrichment (6-mer frequency, TF over GST control); with ELK3, 1.15 fold enrichment (6-mer frequency, TF over GST control).
As for CTGCCT, the binding signal is 1.2 fold enrichment (6-mer frequency, TF over GST control) with FLI1; 1.28 fold enrichment (6-mer frequency, TF over GST control) in the test with ELK1; 1.33 fold enrichment (6-mer frequency, TF over GST control) with GABPA; 1.18 fold enrichment (6-mer frequency, TF over GST control) in the test with ERG; 1.34 fold enrichment (6-mer frequency, TF over GST control) in the test with ELF1; 1.33 fold enrichment (6-mer frequency, TF over GST control) in the test with EHF. Moreover, the binding signal in the test with SPI1 is 1.27 fold enrichment (6-mer frequency, TF over GST control); in the test with SPIB, 1.21 fold enrichment (6-mer frequency, TF over GST control); with ELK3 it was 1.04 fold enrichment (6-mer frequency, TF over GST control).
Take GCTCCC: the binding signal with FLI1 was 1.37 fold enrichment (6-mer frequency, TF over GST control); in the test with ELK1 it was 1.28 fold enrichment (6-mer frequency, TF over GST control); with GABPA it was 1.34 fold enrichment (6-mer frequency, TF over GST control); with ERG, 1.33 fold enrichment (6-mer frequency, TF over GST control); with ELF1, 1.37 fold enrichment (6-mer frequency, TF over GST control); with EHF it was 1.33 fold enrichment (6-mer frequency, TF over GST control). Moreover, the binding signal with SPI1 was 1.26 fold enrichment (6-mer frequency, TF over GST control); in the test with SPIB, 1.28 fold enrichment (6-mer frequency, TF over GST control); in the test with ELK3, 1.18 fold enrichment (6-mer frequency, TF over GST control).
For the sequence AAAACA, the binding signal was 1.35 fold enrichment (6-mer frequency, TF over GST control) with FLI1; 1.22 fold enrichment (6-mer frequency, TF over GST control) with ELK1; 1.35 fold enrichment (6-mer frequency, TF over GST control) with GABPA; 1.34 fold enrichment (6-mer frequency, TF over GST control) with ERG; 1.31 fold enrichment (6-mer frequency, TF over GST control) in the test with ELF1; 1.31 fold enrichment (6-mer frequency, TF over GST control) with EHF. Further, the binding signal with SPI1 is 1.36 fold enrichment (6-mer frequency, TF over GST control); with SPIB, 1.24 fold enrichment (6-mer frequency, TF over GST control); with ELK3 it was 1.28 fold enrichment (6-mer frequency, TF over GST control).
Consider GTTGCT, for which the binding signal in the test with FLI1 is 1.34 fold enrichment (6-mer frequency, TF over GST control); with ELK1, 1.26 fold enrichment (6-mer frequency, TF over GST control); with GABPA it was 1.25 fold enrichment (6-mer frequency, TF over GST control); in the test with ERG, 1.3 fold enrichment (6-mer frequency, TF over GST control); with ELF1 it was 1.31 fold enrichment (6-mer frequency, TF over GST control); in the test with EHF, 1.35 fold enrichment (6-mer frequency, TF over GST control). For the same sequence, the binding signal with SPI1 is 1.34 fold enrichment (6-mer frequency, TF over GST control); in the test with SPIB it was 1.28 fold enrichment (6-mer frequency, TF over GST control); with ELK3 it was 1.25 fold enrichment (6-mer frequency, TF over GST control).

The values are drawn from paper PMC7862700, “An all-to-all approach to the identification of sequence-specific readers for epigenetic DNA modifications on cytosine”.
